What was measured:
Format in all cases: functional
[1] = biological target: Solute carrier family 2, facilitated glucose transporter member 1 (Homo sapiens) (UniProt P11166); assay: ST_JUDE_LEISH: Cytotoxicity at 2uM final concentration against transgenic Leishmania Mexicana promastigotes LmGLUT1 that are glucose transport deficient and complemented with the human glucose transporter GLUT1. Activity is measured by DNA content using SYBR green in vitro
[2] = biological target: Hexose transporter 1 (Plasmodium falciparum) (UniProt O97467); assay: ST_JUDE_LEISH: Cytotoxicity at 2uM final concentration against transgenic Leishmania Mexicana promastigotes LmPfHT that are glucose transport deficient and complemented with the Plasmodium falciparum hexose transporter. Activity is measured by DNA content using SYBR green in vitro
[3] = biological target: Glucose transporter (Leishmania mexicana) (UniProt O61059); assay: ST_JUDE_LEISH: Cytotoxicity at 2uM final concentration against transgenic Leishmania Mexicana promastigotes LmGT2 that are glucose transport deficient and complemented with the L. Mexicana glucose transporter 2. Activity is measured by DNA content using SYBR green in vitro

Sequence of Solute carrier family 2, facilitated glucose transporter member 1 (Homo sapiens) (P11166 whole entry): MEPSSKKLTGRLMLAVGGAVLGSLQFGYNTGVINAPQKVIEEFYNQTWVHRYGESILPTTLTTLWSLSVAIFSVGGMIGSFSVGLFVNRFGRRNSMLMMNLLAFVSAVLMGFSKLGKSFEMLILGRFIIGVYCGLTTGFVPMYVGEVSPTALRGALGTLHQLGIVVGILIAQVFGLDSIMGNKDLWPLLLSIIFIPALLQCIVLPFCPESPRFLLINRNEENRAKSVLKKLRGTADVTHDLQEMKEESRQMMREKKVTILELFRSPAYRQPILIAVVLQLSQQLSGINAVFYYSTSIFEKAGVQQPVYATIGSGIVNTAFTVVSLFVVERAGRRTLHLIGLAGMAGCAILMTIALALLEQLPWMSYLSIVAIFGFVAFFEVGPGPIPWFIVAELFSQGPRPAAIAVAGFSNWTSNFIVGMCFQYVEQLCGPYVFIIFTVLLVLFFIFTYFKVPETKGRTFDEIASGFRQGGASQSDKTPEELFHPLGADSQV

| SMILES | inhibition [1] [%] | inhibition [2] [%] | inhibition [3] [%] |
| --- | --- | --- | --- |
| CC(=O)c1cccc(NC(=O)NC2CCN(CCCCCNC(=O)/C=C/c3ccc(Cl)c(Cl)c3)CC2)c1 | 1.56 | 2.6 | 5.52 |
| Oc1ccc2[nH]c(-c3ccc(OC(F)(F)F)cc3)nc2c1CNC1CCCC1 | 2.65 | 3.35 | 3.64 |
| Cc1cc(NC(=O)c2ccc(S(=O)(=O)N(Cc3ccccc3)C(C)C)cc2)no1 | 3.7 | 3.18 | 3.77 |
| CC1CN(c2nc(NCCc3ccc(O)cc3)nc(NCc3ccccc3-c3ccc(C(F)(F)F)cc3)n2)CC(C)N1 (centres undefined) | 4.25 | 4.62 | 6.55 |
| CCN(CC)CCCOc1ccc(Nc2nccc(-c3c(-c4cccc(NC(=O)c5c(F)cccc5F)c4)nn4ccccc34)n2)cc1F | 58 | 56.7 | 10.5 |
| COc1ccccc1C1CCN(C2CCC(NC(=O)/C=C/c3cccc(Cl)c3F)CC2)CC1 (centres undefined) | 10.5 | 1.32 | 3.14 |
| COCCNCc1cccc(-c2cc3nccc(Nc4ccc(Oc5ccccc5)cc4)c3cc2Cl)c1 | -0.26 | 2.37 | 0.83 |
| O=C1COc2cc(Cl)c(CNC3CCN(CCc4ccnc5c(F)cc(F)cc45)CC3)nc2N1 | 2.1 | 2.94 | 1.57 |
| N#Cc1cc([N+](=O)[O-])ccc1-n1nc(C(N)=O)n(Cc2cccc(F)c2)c1=S | 11.3 | 8.94 | 5.66 |
| CCCCCCCN1CC[C@@H](C[C@H](N)Cc2ccnc3ccc(OC)cc23)[C@@H](CC)C1 | 0.24 | -1.97 | 0.03 |
| COc1cc2c(cc1N1CCN(C)CC1)N(C(=O)Nc1ccc(-c3ccncc3)c(Cl)c1Cl)CC2 | 0.34 | 0.34 | 0.64 |
| Cc1ccc2nc(-c3ccc(C(=O)NC4CCN(Cc5ccccc5)CC4)s3)[nH]c2c1 | -1.39 | 1.8 | 1.22 |
| O=C(CCc1cccnc1)Nc1cccc(-c2ccc(-c3nc4cc(C(F)(F)F)ccc4[nH]3)cc2)c1 | 9.2 | 7.53 | 6.85 |
| c1ccc(CN2CCC(NCc3ccc(-c4cccc(CNC5CCCC5)c4)cc3)CC2)cc1 | 15.8 | 8.03 | 0.89 |
| CS(=O)(=O)c1ccccc1CNC(=O)c1cccc(-c2ccc(-c3nc4cc(C(F)(F)F)ccc4[nH]3)cc2)c1 | 2.38 | 1.77 | 0.15 |
| COc1ccc(NS(=O)(=O)c2cccc(C(=O)Nc3ccc(C(F)(F)F)cc3)c2)cc1N1CCN(CC(C)C)CC1 | 7.82 | 4.29 | 6.21 |
| CC(C)NCc1ccc(-c2cccc(NC(=O)c3ccc(Cl)cc3)c2)cc1 | 8.23 | 6.77 | 7.51 |
| CCc1ccc(CN2CCC(NC(=O)c3ccc(-c4ccccc4F)s3)CC2)cc1 | 0.37 | 0.03 | -5.91 |
| Nc1ncnc2occ(-c3ccc(NC(=O)Nc4cc(C(F)(F)F)ccc4F)cc3)c12 | 0.61 | 2.93 | -2.03 |
| Cc1cccc(CNc2nc(C)cc(N[C@@H](Cc3ccccc3)C(=O)NCc3cccc(F)c3)n2)c1 | 6.42 | 6.57 | 2.83 |
| CCC(CC)n1c(COC)cc2c3c(N)nc(N)nc3ccc21 | 33.6 | 51.1 | 37.3 |
| Cc1c(-c2ccccc2)ccc2[nH]cc(CC#N)c12 | 1.56 | 3.54 | 0.3 |
| COc1c(CCNCCCCNCCc2cc(Cl)c3ccccc3c2OC)cc(Cl)c2ccccc12 | 102 | 100 | 105 |
| COc1cccc(C(=O)NCCc2cccc(Cl)c2)c1OCc1ccccc1 | 0.04 | -0.53 | -0.7 |

| SMILES | inhibition [1] [%] | inhibition [2] [%] | inhibition [3] [%] |
| --- | --- | --- | --- |
| c1ccc(-c2cccnn2)cc1 | 1.25 | 1.26 | 1.72 |
| COc1ccc2nccc([C@@H](O)CN3CCC(NC(=O)/C=C/c4ccc(Cl)c(C(F)(F)F)c4)CC3)c2c1 | 5 | 4.74 | -1.23 |
| CCc1c(CCNCCCCCCNC(C)Cc2ccc3c(c2CC)OCO3)ccc(OC)c1OC (centres undefined) | 4.49 | 3.47 | 1.99 |
| N#C/N=C(\NCCCCCCCCN/C(=N\C#N)NCCSCc1csc(N=C(N)N)n1)NCCCSc1csc(N=C(N)N)n1 | -0.03 | 0.11 | 0.43 |
| COCCn1c(Sc2ccc(C#N)c([N+](=O)[O-])c2)nnc1-c1ccc(N(C)C)cc1 | 13 | 13.5 | 11.7 |
| Nc1nc(N)c2c(Oc3ccc(Cl)c(Cl)c3)cccc2n1 | 0.48 | -0.05 | -3.94 |
| Cc1nc(N/C(N)=N/C(=O)NC2CCCCC2)nc2ccccc12 | 7.72 | 5.72 | 6.66 |
| O=C(/C=C/c1c(Cl)cccc1Cl)NC1CCC(CN2CCC(c3c[nH]c4ccncc34)CC2)CC1 (centres undefined) | 5.27 | 5.98 | 4.84 |
| CN(C)C(CNC(=O)c1cc(-c2ccncc2)c(-c2ccc(NC(=O)Nc3cccc(F)c3)cc2)o1)c1ccccc1 (centres undefined) | 0.98 | 0.71 | 0.6 |
| Cc1cc(NC2CCCC2)nc(Nc2ccccc2C)n1 | 12.6 | 7.5 | 4.09 |
| Cc1cc(Nc2ccc(OCc3ccccc3Cl)cc2)c2cc(Cl)ccc2n1 | 19.8 | 16.4 | 7.55 |
| CCC(=O)OC(CCN(CC)CC)(c1ccccc1)c1ccccc1 | 1.98 | 1.16 | 1.58 |
| Nc1cccc(C=CC(=O)N=c2cc[nH]c3ccccc23)c1 | -0.24 | 0.74 | -2.1 |
| Cc1cc(Nc2ccc3ccccc3c2)n2ncnc2n1 | -0.63 | -3.58 | -1.18 |
| CCOc1ccc2c(=NN=Cc3ccccc3OC)cc(C)[nH]c2c1 | 7.35 | 7.09 | 6.71 |
| CC(=O)Nc1sc(C)c(C)c1CN1CCc2ccccc2C1 | -0.17 | 0.49 | -1.3 |
| Nc1nc(N)c2c(Oc3cccc4ccccc34)cccc2n1 | 4.57 | 2.3 | 3.17 |
| O=C(/C=C/c1ccc(Cl)c(Cl)c1)NCCCCN1CCCN(C(=O)Nc2ccc(Cl)c(Cl)c2)CC1 | -2.19 | 0.32 | -1.91 |
| CC(C)NCc1cccc(-c2ccc(-c3nc4ccccc4[nH]3)cc2)c1 | 3.1 | 2.97 | 0.41 |
| COCCCNC(=O)[C@H]1CNCCN1C(=O)c1ccccc1 | 1 | 0.97 | 3.67 |
| Cc1cc(NC2CCN(CC3CCCCC3)CC2)nc(Nc2ccccc2Cl)n1 | 2.86 | 6.27 | 0.85 |
| Cc1[nH]c(C)c(-c2ccc(Oc3ccc(F)cc3)cc2)c(=O)c1Cl | 4.38 | 4.42 | 3.79 |
| Cn1cnc2c(SCc3ccc(OCc4ccccc4)cc3)ncnc21 | 2.71 | 4.19 | 6.37 |
| Cc1cc(N[C@@H](Cc2ccccc2)C(=O)NCc2cccc(F)c2)nc(NCCCOC(C)C)n1 | 0.45 | 1.37 | 1.72 |
